In all, about 35,000 sequences were measured (“fluorescence intensity (a.u.)”: median about 10,000, highest 2% from about 52,000 on). Shown is part of a subset that was picked to be rich in the highest values.
These sequences were tested against T1, OsWOX13 (Oryza sativa, UniProt Q5QMM3 1-267) (assay: protein-binding microarray (RPBM); PBS, 2% BSA, 51.3 ng/ul salmon testes DNA, 50 uM zinc acetate, 200 nM TF, 25 C, 1 h; high values mean tight binding). Conditions: protein: recombinant; tags: N-terminal polyhistidine and DsRed monomer fusion (pET32a); label: CyDye5-dUTP incorporated in the synthesized complementary strand; 3' TTTTT single-stranded linker to array surface; dsDNA, one strand shown.
T1 sequence: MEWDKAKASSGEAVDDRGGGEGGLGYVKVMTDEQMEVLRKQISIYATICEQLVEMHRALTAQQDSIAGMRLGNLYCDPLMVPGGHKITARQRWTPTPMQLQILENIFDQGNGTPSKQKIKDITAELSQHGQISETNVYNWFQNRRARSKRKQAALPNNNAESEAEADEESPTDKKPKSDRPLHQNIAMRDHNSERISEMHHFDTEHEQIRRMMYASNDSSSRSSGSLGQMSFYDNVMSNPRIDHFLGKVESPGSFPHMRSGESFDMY
In short: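 Binding signal here means per-feature fluorescence intensity in arbitrary units. The values were read on an Axon 4000B scanner after a custom Agilent array, double-stranded by primer extension with Cy5-dUTP, was incubated with 200 nM protein at 25 °C for 1 h in PBS with 2% BSA, salmon testes DNA and 50 µM zinc acetate, then washed. The proteins were transcription factors with an N-terminal polyhistidine tag and DsRed, expressed in E. coli BL21-CodonPlus and purified on Ni–NTA.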
In the case of “CATAGGATCAATTTAATATATTGACATGCCATTAGGCCATCGGAGTCACCTAGTGCAG”, the binding signal is reported as 10600 fluorescence intensity (a.u.).
For “GGTGTGTTTATAATTAATATACAGATTGTGTCACATTGTTCGGAGTCACCTAGTGCAG”, the binding signal was 8600 fluorescence intensity (a.u.).
With “ATTACATACCTGATTGAGTTGGTACTACAAGGCAGGGAGCCGGAGTCACCTAGTGCAG” the binding signal was 16400 fluorescence intensity (a.u.).
With “CTCATAACACTTTCCTAATTGCCTCATATGCGGCCTTCCCCGGAGTCACCTAGTGCAG” the binding signal was 7620 fluorescence intensity (a.u.).
For “ACGCCATGATTGACAATGTGATGCTACAGTAAACATTTGCCGGAGTCACCTAGTGCAG”, the binding signal was 53900 fluorescence intensity (a.u.).
In the case of “TACAACAAATCAATAATACTCAATTTCCATGTAGTTTGATCGGAGTCACCTAGTGCAG”, the binding signal is reported as 7890 fluorescence intensity (a.u.).
In the case of “ATAATTGATTGCTTTTGATGATTTCACCCTTATTTTGCTGCGGAGTCACCTAGTGCAG”, the binding signal is reported as 65100 fluorescence intensity (a.u.).
“TCGTCAGGTTAATCAAGGGAGGATTGAACGAGATTTCGTGCGGAGTCACCTAGTGCAG” was tested, and the binding signal was 5920 fluorescence intensity (a.u.).
“TTCTGCTGATTGGAATGACTACAACACTAGAGTTGTCTGTCGGAGTCACCTAGTGCAG” was tested, and the binding signal was 56100 fluorescence intensity (a.u.).
For “GCGGATTGGTTGCCTGACCCTCCTCCTCCTCCTCCTCCTCCGGAGTCACCTAGTGCAG”, the binding signal was 8490 fluorescence intensity (a.u.).
“TTAATTGATCACATATTAATGGGCAACGCTGTTTTCCATGCGGAGTCACCTAGTGCAG” was tested, and the binding signal was 63600 fluorescence intensity (a.u.).
For “CAATTGTCCGGATTGAGATATGACTGAAGCGGATGCTGGACGGAGTCACCTAGTGCAG”, the binding signal was 3220 fluorescence intensity (a.u.).
In the case of “ATTAACTATAATTATCGGCTGCAATCTAATTCGAATGTAGCGGAGTCACCTAGTGCAG”, the binding signal is reported as 30300 fluorescence intensity (a.u.).
With “GGGTGCTGAAATTGATATACGATCAATTGTTGTCGGTGATCGGAGTCACCTAGTGCAG” the binding signal was 14000 fluorescence intensity (a.u.).
For “ATTTTGAAATTTTAATTTTAAAATTACATTTTGGGACAAACGGAGTCACCTAGTGCAG”, the binding signal was 8130 fluorescence intensity (a.u.).
“GATAATGGCCCTTAAATTGATTGCAACTCACGGTGATACACGGAGTCACCTAGTGCAG” was tested, and the binding signal was 44800 fluorescence intensity (a.u.).
With “CCATCTGATTAGAGATTTGATCCTATACCTTCCTAAACATCGGAGTCACCTAGTGCAG” the binding signal was 40700 fluorescence intensity (a.u.).
For “GGACGTATATATACATTGATTAATACCAAATCCTCAGCACCGGAGTCACCTAGTGCAG”, the binding signal was 4520 fluorescence intensity (a.u.).
With “GTATGTGATTTTCTTTAATTAGAGTTCTTGCCTAAGGTTGCGGAGTCACCTAGTGCAG” the binding signal was 38300 fluorescence intensity (a.u.).
For “ATGATTAATACTTAATTAATTATGTGCGCTCATGGATCACCGGAGTCACCTAGTGCAG”, the binding signal was 56400 fluorescence intensity (a.u.).
In the case of “CCTGTTGATTGGTTAGCCCAGCCCATGATGTAGCCCATGACGGAGTCACCTAGTGCAG”, the binding signal is reported as 38200 fluorescence intensity (a.u.).
“ACGTTTAATATTTATAATTAATTTTCAAACATCCGATGTGCGGAGTCACCTAGTGCAG” was tested, and the binding signal was 19300 fluorescence intensity (a.u.).
For “GCACAATCATGCTACTAATTACCCTTTTCAACCTATAAATCGGAGTCACCTAGTGCAG”, the binding signal was 11200 fluorescence intensity (a.u.).
With “ATAAAGACTGTTCAATCATGATGAAGCTTTACGTAAGCGGCGGAGTCACCTAGTGCAG” the binding signal was 34900 fluorescence intensity (a.u.).
In the case of “GTACAAAATTATCTAAAATTAACTACAAAATTATGTACTACGGAGTCACCTAGTGCAG”, the binding signal is reported as 12800 fluorescence intensity (a.u.).
With “ACGTAATTATAATTTATTTTGTTATGAGTTGGTTTATCACCGGAGTCACCTAGTGCAG” the binding signal was 62600 fluorescence intensity (a.u.).
“TGTTGGTTAAGTAATTAATTAAGTCTTGGCTATTGGCGATCGGAGTCACCTAGTGCAG” was tested, and the binding signal was 13500 fluorescence intensity (a.u.).
With “ATAATTATTATGTCTGGTAGGATAGGATTTAGATGGTAAGCGGAGTCACCTAGTGCAG” the binding signal was 5670 fluorescence intensity (a.u.).
“CAAATATATTATAAAATTGCATTTAATAAAACTTATTTGGCGGAGTCACCTAGTGCAG” was tested, and the binding signal was 3450 fluorescence intensity (a.u.).
“ACAAAGTAATTGATTTCTTGTGTGAGGCCTTGTTTAGATCCGGAGTCACCTAGTGCAG” was tested, and the binding signal was 53400 fluorescence intensity (a.u.).
In the case of “GGAGTGCAAATTAGTCCGGATTTTACTGAATATTGATAACCGGAGTCACCTAGTGCAG”, the binding signal is reported as 3300 fluorescence intensity (a.u.).
With “CGTTTAATTGTGTATATATATAGCCACATTAAAGTACACACGGAGTCACCTAGTGCAG” the binding signal was 11100 fluorescence intensity (a.u.).
For “TAGATTGGCTATAGATGAATTGGAGCTAGTAGTTGGCTATCGGAGTCACCTAGTGCAG”, the binding signal was 25400 fluorescence intensity (a.u.).
In the case of “TCATAATTAATTAGAAGTGGCTGCATGTGAGAATGTTTGGCGGAGTCACCTAGTGCAG”, the binding signal is reported as 53800 fluorescence intensity (a.u.).
In the case of “CTTACGTGTAAATTGAAATTACATTGTAATTTACATTTGACGGAGTCACCTAGTGCAG”, the binding signal is reported as 34200 fluorescence intensity (a.u.).
For “CGGCGTTAATTGTCCTTCGATCCATTATTACAGAAACACTCGGAGTCACCTAGTGCAG”, the binding signal was 15400 fluorescence intensity (a.u.).
“TGTGTGTGTTTTAATTAATTAACATTTATATAAATATGAACGGAGTCACCTAGTGCAG” was tested, and the binding signal was 14100 fluorescence intensity (a.u.).
For “TCCAATTGATTGCAAATCGATTCCTCACTCCTCTCTTATCCGGAGTCACCTAGTGCAG”, the binding signal was 57400 fluorescence intensity (a.u.).
For “TGTTTTGATTGTTTCTTATTACTCCCTCCGATTATAAATACGGAGTCACCTAGTGCAG”, the binding signal was 25500 fluorescence intensity (a.u.).
For “ATACTTGATTTAAAATGAAAACATAGACAAATGTATGGTACGGAGTCACCTAGTGCAG”, the binding signal was 23800 fluorescence intensity (a.u.).
With “ATAATTGATTCAACCTCGTTCTTAATTTGATACATCCTTCCGGAGTCACCTAGTGCAG” the binding signal was 32300 fluorescence intensity (a.u.).
With “CCTCTTGATTGATTGCTCGGTCGACTGATTGCTTCTTACACGGAGTCACCTAGTGCAG” the binding signal was 65000 fluorescence intensity (a.u.).
For “AATGACATGGCAATCTCACCTTGGAGGTTTGTGCTTTGAACGGAGTCACCTAGTGCAG”, the binding signal was 4460 fluorescence intensity (a.u.).
In the case of “ATAGCTATATCAATCTAGAATTGGATTAGATATATCTCGACGGAGTCACCTAGTGCAG”, the binding signal is reported as 6040 fluorescence intensity (a.u.).
With “TAACTAATTAGTTAACTAATCGTCAATGTCACTAGCTTCTCGGAGTCACCTAGTGCAG” the binding signal was 45100 fluorescence intensity (a.u.).
For “AATTAATTTAGCCCCTAATTAATTAGCAGCCAATCAACGGCGGAGTCACCTAGTGCAG”, the binding signal was 54000 fluorescence intensity (a.u.).
For “TAAGTTTTAATTGAAATTTTGTTCACAAATACTCCAAATCCGGAGTCACCTAGTGCAG”, the binding signal was 11900 fluorescence intensity (a.u.).
“GGAGAGCAATCAAGCGAAATTGACACGTGTCACGGCAGTGCGGAGTCACCTAGTGCAG” was tested, and the binding signal was 30300 fluorescence intensity (a.u.).
For “CTAGTAATTACAAACATTGGAACTGAGTTTTGGTTGGGGTCGGAGTCACCTAGTGCAG”, the binding signal was 23800 fluorescence intensity (a.u.).
With “TTCCGGTTCCTGATTGCTTGCTCCACCGATTGACCGATCGCGGAGTCACCTAGTGCAG” the binding signal was 18100 fluorescence intensity (a.u.).
“TTCTAATTAGATTTGATAAAGTACTAATATTCATTTTGGTCGGAGTCACCTAGTGCAG” was tested, and the binding signal was 63100 fluorescence intensity (a.u.).
“CTTTACAATTAATACATGTTCCACTTGTCTCTCTCACAGACGGAGTCACCTAGTGCAG” was tested, and the binding signal was 4970 fluorescence intensity (a.u.).
With “CAGTTTAATTGCTCCTCGGATGGATCTGGTATAGTTCTGCCGGAGTCACCTAGTGCAG” the binding signal was 20700 fluorescence intensity (a.u.).
For “ATGGAAATTGATTAGGAGATTATTGATGCGATAAGTAGTACGGAGTCACCTAGTGCAG”, the binding signal was 37000 fluorescence intensity (a.u.).
In the case of “TCCACTAATATTAACCAATAGACAGATATACTATCACAGTCGGAGTCACCTAGTGCAG”, the binding signal is reported as 10800 fluorescence intensity (a.u.).
For “ATATATATATATATATATATATATATATTATCGCTAATAACGGAGTCACCTAGTGCAG”, the binding signal was 31200 fluorescence intensity (a.u.).
“AAAATTGATATGTAATTATGACACACTTACGTCGGATATGCGGAGTCACCTAGTGCAG” was tested, and the binding signal was 64500 fluorescence intensity (a.u.).
In the case of “AAGTAATTTAGTCAACTCTAAAAGTAACTATGTGTGTGTGCGGAGTCACCTAGTGCAG”, the binding signal is reported as 17300 fluorescence intensity (a.u.).

Reference: publication PMC7819943, “Rice protein-binding microarrays: a tool to detect cis-acting elements near promoter regions in rice”
